Source: PubChem BioAssay
An excerpt weighted towards active compounds, which were near 22% of everything screened.
CYP2C19 inh = human CYP2C19 inhibition; CYP2C19 Supersomes, luciferin-H EGE luminescence, 30 min; inhibition, % at 5 µM; 96,000 tested, 21% active; AID 778;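 active means CYP2C19 inhibition above a set limit at 5 µM in the primary screen, cut at about 50% in these data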;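 further: plate controls were negative control wells for no effect and 2.5 mM tranylcypromine positive control for full effect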
Target sequence (P33261 whole entry, looked up): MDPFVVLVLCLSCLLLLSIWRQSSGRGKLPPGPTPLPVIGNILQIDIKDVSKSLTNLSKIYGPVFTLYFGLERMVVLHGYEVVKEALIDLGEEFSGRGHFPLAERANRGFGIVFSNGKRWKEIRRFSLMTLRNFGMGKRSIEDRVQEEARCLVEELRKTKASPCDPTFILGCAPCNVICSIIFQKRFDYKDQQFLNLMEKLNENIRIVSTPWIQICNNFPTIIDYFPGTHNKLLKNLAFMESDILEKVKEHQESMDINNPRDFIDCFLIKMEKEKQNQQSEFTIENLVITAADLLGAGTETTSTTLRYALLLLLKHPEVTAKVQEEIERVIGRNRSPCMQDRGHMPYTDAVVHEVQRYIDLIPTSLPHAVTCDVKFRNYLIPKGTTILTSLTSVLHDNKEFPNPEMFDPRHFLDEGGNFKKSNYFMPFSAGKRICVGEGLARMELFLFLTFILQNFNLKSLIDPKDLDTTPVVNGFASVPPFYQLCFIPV
CYP2C9 inh = inhibitors of human CYP2C9. inhibition, % at 5 µM. CYP2C9 Supersomes, luciferin-H conversion, luminescence. 96,000 tested, 20% active. P11712;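 active means blocking of liver enzyme CYP2C9 beyond about 50% at 5 µM, limit read from the data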
Measles CPE = protection of cells from measles virus | 140,000 tested, 1.5% active | Measles virus-infected cells, CPE protection, absorbance | protection (pct of control), % at 4 µM; in the data active means protection mostly above about 24%, no sharp cut-off; inactive means mostly below about 26%
CYP2C9 activ = increases human cytochrome P450 2C9 activity. 96,000 tested, 1.4% active. P11712. AID 1024. activation factor at 5 µM. recombinant CYP2C9, luciferin-H conversion, luminescence; active compounds read high; factor 1 = untreated enzyme, 0 = blocked;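 active means activation factor of 2 or more for CYP2C9 at a 5 µM dose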;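 further: 0 = sulfaphenazole-blocked wells and 1 = vehicle-only wells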
CYP2C19 activ = cytochrome P450 2C19 (human) activation. activation factor at 5 µM. 96,000 tested, under 10 active. AID 1025. recombinant CYP2C19, luciferin-H EGE luminescence; active compounds read high; 0 = fully inhibited enzyme, 1 = untreated enzyme;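 active means activation factor of at least 2 at 5 µM in the primary screen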;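 further: 0 = wells with 2.5 mM tranylcypromine and 1 = vehicle-only wells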
* = called active by the depositor; / = no result shown.

SMILES	CYP2C19 inh	CYP2C9 inh	Measles CPE	CYP2C9 activ	CYP2C19 activ
CCn1c(=O)c(C(=O)NCc2ccc(OC)cc2)c(O)c2ccccc21	36.1	68.0*	8.3	0.3	0.6
Cc1cc(O)c(-c2n[nH]c3c2C(c2cccc(O)c2)N(Cc2cccnc2)C3=O)cc1Cl (configuration not stated)	24.7	67.2*	22.7	0.3	0.8
COc1cccc(OC)c1C(=O)N1CCN(Cc2ccncc2)CC1	78.3*	62.6*	3.5	0.4	0.2
CCOc1ccc(C(=O)Nc2cccc([N+](=O)[O-])c2)cc1Br	/	/	14.5	/	/
CSc1cccc(NC(=O)CCC(=O)O)c1	/	/	13.3	/	/
Cc1ccc(-n2c(SCC(=O)N3CC(=O)Nc4ccccc43)nc3ccccc3c2=O)cc1C	/	/	6.3	/	/
N#Cc1c(NC(=S)NC(=O)Cc2cccs2)sc2c1CCCCC2	27.5	88.7*	1.9	0.1	0.7
CCN1CCN(C2CCN(C(C)=O)CC2)CC1	-7.1	-12.0	/	1.1	1.1
Cc1oc(-c2ccc(F)cc2)cc1-c1nn2c(-c3ccoc3C)nnc2s1	2.5	18.4	/	0.8	1
COc1ccc(C)cc1NC(=O)c1nnn(Cc2cc(C)ccc2C)c1N	17.4	-141.6	21.7	2.4*	0.8
Cc1ccc(-n2nc(CN3CCOCC3)c(-c3ccccc3)c2N)c(C)c1	/	/	5.7	/	/
c1ccc(-n2cnc3cc(NCc4ccccn4)ccc32)cc1	84.8*	73.6*	4.2	0.3	0.2
CC(NC(=O)c1nn(C)c(=O)c2ccccc12)c1ccc(F)cc1 (configuration not stated)	42.8	64.4*	3.0	0.4	0.6
COC(=O)c1sc(NC(C)=O)c(C(=O)OC)c1C	-3.4	1.8	27.2	1	1
O=C(NCc1cccs1)C1CCCN(S(=O)(=O)c2cnc[nH]2)C1 (configuration not stated)	83.5*	46.9	9.7	0.5	0.2
O=C(Nc1ccc2nc(-c3cccnc3)[nH]c2c1)C12CC3CC(CC(C3)C1)C2	/	/	16.7	/	/
CCSc1nc2cc(OC)c(OC)cc2c(=O)n1CCc1ccccc1	19.3	49.1	7.7	0.5	0.8
O=c1c2ccccc2c(/C=N/n2cnnc2)c(O)n1-c1ccccc1F	-2.6	58.3*	4.4	0.4	1
CCOC(=O)CSc1nnc(-c2ccc(Cl)cc2Cl)o1	24.5	-20.7	41.7*	1.2	0.8
CC1(C)Cc2c(c(N3CCOCC3)nc3sc(-c4ccc(C(=O)O)o4)c(N)c23)CO1	/	/	3.5	/	/
Cc1ccc(CN2CCNC2=O)cc1	2.9	11.7	9.8	0.9	1
COc1ccc(OC)c(C2C(C#N)=C(N)Oc3cc(N)ccc32)c1 (configuration not stated)	94.1*	91.5*	12.1	0.1	0.1
Cc1ccc(NC2=NCC(=O)N2CCc2ccccc2)cc1C	98.0*	49.9	4.4	0.5	0
O=c1[nH]c2cc3c(cc2cc1C(c1nnnn1CC1CCCO1)N1CCCCCC1)OCO3 (configuration not stated)	/	/	7.0	/	/
COc1ccc(NC(=O)c2cc(C)nc3ccccc23)cc1S(=O)(=O)Nc1ccccc1Cl	/	/	8.5	/	/
SMILES	CYP2C19 inh	CYP2C9 inh	Measles CPE	CYP2C9 activ	CYP2C19 activ
Cc1ccc(OCCN2CCN(CC(O)Cn3c4ccccc4c4ccccc43)CC2)cc1 (configuration not stated)	/	/	20.4	/	/
C/C=C/C(=O)OCC(=O)Nc1cc([N+](=O)[O-])ccc1Cl	/	/	5.2	/	/
Cc1c(Br)cc(C(=O)OC2CCN(C)CC2)c(C)c1C	21.9	-126.2	6.5	2.3*	0.8
CC1(C)CC(=O)C2=C(C1)N(CCN1CCOCC1)C1=C(C(=O)CC(C)(C)C1)C2c1cccc(F)c1	27.6	7.7	7.0	0.9	0.7
c1ccc(-c2noc(-c3ccc4c(c3)OCO4)n2)nc1	79.4*	92.0*	5.7	0.1	0.2
CCCC[C@@H]1C[C@H]1[C@@H](NC(=O)c1cccs1)c1ccc(Cl)cc1	/	/	16.9	/	/
COc1ccc(N(CC(=O)Nc2cc(C)ccc2OC)S(=O)(=O)c2c(C)noc2C)cc1	64.5*	66.9*	5.3	0.3	0.4
CCOC(=O)c1cc(-c2ccccc2)n(CCC(=O)NC(C)CC)c1C (configuration not stated)	/	/	4.8	/	/
CCOC(=O)C(CC)Sc1nc2c(c(=O)[nH]c(=O)n2C)n1C/C=C(/C)Cl (configuration not stated)	8.4	38.9	22.3	0.6	0.9
CC(C)CCn1c(SCCc2ccccc2)nc2c1c(=O)[nH]c(=O)n2C	50.4*	92.8*	1.0	0.1	0.5
Cc1oc(-c2ccc(Cl)cc2)nc1CN1CCC(C(=O)N2CCc3ccccc3C2)CC1	89.6*	15.2	12.7	0.8	0.1
Cc1cccc(C(=O)NC(=S)Nc2ccc(S(=O)(=O)N3CCCCC3)cc2)c1	22.0	44.4	12.2	0.6	0.8
COC(=O)c1c(C)[nH]c(C(=O)C(C)Sc2nnc(-c3cc(OC)c(OC)c(OC)c3)o2)c1C (configuration not stated)	40.4	71.6*	33.6	0.3	0.6
CCOc1cccc(C2C(C#N)=C(N)Oc3cc(C)n(Cc4ccccn4)c(=O)c32)c1OCC (configuration not stated)	-7.8	12.9	2.8	0.9	1.1
O=C(C1CC1)N1CCc2cc(S(=O)(=O)NCC3COc4ccccc4O3)ccc21 (configuration not stated)	72.1*	51.7*	2.9	0.5	0.3
Cc1cccc(C)c1NC(=O)CNc1ccccc1	45.5	-10.2	3.6	1.1	0.5
CC(/C=N/NC(=O)c1cc(-c2ccc(C)s2)[nH]n1)=C\c1ccccc1	/	/	5.2	/	/
Cc1ccc2[nH]c(=O)c(CN(Cc3ccccc3)Cc3nnnn3C3CCCC3)cc2c1	93.2*	65.7*	9.5	0.3	0.1
CCOC(=O)C1CCN(C(c2cc(OC)c(OC)c(OC)c2)c2sc3nc(C)nn3c2O)CC1 (configuration not stated)	13.6	11.9	2.5	0.9	0.9
CCn1c(SCC(=O)NC2CCCCC2)nc2c(c1=O)SC(C)C2 (configuration not stated)	9.7	-4.1	9.9	1	0.9
COc1cccc(NC(=O)CNC(=O)c2ccc(F)cc2)c1	53.3*	41.5	6.5	0.6	0.5
COc1ccc(S(=O)(=O)N2CCCC(C(=O)NCc3ccccn3)C2)cc1Cl (configuration not stated)	36.3	-59.0	4.7	1.6	0.6
N#CCSc1nc2c(c(=O)n1Cc1ccco1)C1(CCCC1)Cc1ccccc1-2	-0.1	49.9	/	0.5	1
c1ccc(Cc2nn3c(COc4ccccc4)nnc3s2)cc1	66.2*	32.4	4.0	0.7	0.3
COc1ccc(C(=O)OCC(=O)c2cc(OC)ccc2OC)c(OC)c1	86.5*	-213.1	3.9	3.1*	0.1
O=S(=O)(c1ccc2c(c1)OCCO2)N1CCC(c2nc3ccccc3[nH]2)CC1	63.2*	-56.9	3.9	1.6	0.4
COC(=O)C1=C(C)NC(C)=C(C(=O)OC)C1c1ccc2ccccc2n1	76.7*	50.2*	4.9	0.5	0.2
